PubChem BioAssay (EPA / NIEHS)
“And” between values parts separate entries of the source, which are not always exact repeats. Equal values may be shown once. Records with an inconclusive call do not appear. The source made the active and inactive calls. How the source made its calls, unless noted: active means hit-call score of the fitted dose curve at least 0.9, where 1 is the maximum; inconclusive means response in the unintended direction; inactive means score below 0.9.

Tests used:
[1] = read-out: Transforming Growth Factor (TGFA), TGFA (gene 7039); assay: LTEA_HepaRG_TGFA: Life Technologies and Expression Analysis (LTEA) Assay for Transforming Growth Factor (TGFA) using HepaRG (AID 2283532; active means hit-call score of the fitted dose curve at least 0.9, where 1 is the maximum; inactive means score below 0.9); settings: mRNA level, 48 h; actives raise or lower the signal
Method in brief: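 TGFA transcript quantified by qRT-PCR (Fluidigm arrays) against three housekeeping genes, after 48 hours chemical treatment of HepaRG cells. Top concentration 100 uM with half-log dilutions, 8 points, duplicates, 0.5% DMSO.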

[2] = read-out: Transforming Growth Factor (TGFB1), TGFB1 (gene 7040); assay: LTEA_HepaRG_TGFB1: Life Technologies and Expression Analysis (LTEA) Assay for Transforming Growth Factor (TGFB1) Transporter using HepaRG (AID 2283533; active means hit-call score of the fitted dose curve at least 0.9, where 1 is the maximum; inactive means score below 0.9); settings: mRNA level, 48 h; actives raise or lower the signal
Method in brief: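 HepaRG, 48 h post-plating, switched to serum-free induction medium; chemicals 100 uM top, half-log, 8 pts, 0.5% DMSO, dup; 48 h exposure; RNA → Fluidigm TaqMan qRT-PCR; norm ACTB/GAPDH/POLR2A; bidirectional fit vs DMSO.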

[3] = read-out: TIMP1, TIMP1 (gene 7076); assay: LTEA_HepaRG_TIMP1: Life Technologies and Expression Analysis (LTEA) Assay for TIMP1 using HepaRG (AID 2283534; active means hit-call score of the fitted dose curve at least 0.9, where 1 is the maximum; inactive means score below 0.9;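 further: TaqMan qRT-PCR signal normalized to ACTB GAPDH and POLR2A housekeeping genes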); settings: mRNA level, 48 h; actives raise or lower the signal
Method in brief: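 Readout is TIMP1 mRNA level measured by qRT-PCR and normalized to three housekeeping genes. Human HepaRG cells were treated for 48 h in duplicate at eight concentrations up to 100 uM (0.5% DMSO); gain or loss fitted against DMSO.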

[4] = read-out: Tumor necrosis factor receptor 1 (TNFRSF1A), TNFRSF1A (gene 7132); assay: LTEA_HepaRG_TNFRSF1A: Life Technologies and Expression Analysis (LTEA) Assay for Tumor necrosis factor receptor 1 (TNFRSF1A) using HepaRG (AID 2283535; active means hit-call score of the fitted dose curve at least 0.9, where 1 is the maximum; inactive means score below 0.9); settings: mRNA level, 48 h; actives raise or lower the signal
Method in brief: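 Read-out is TNFRSF1A transcript level by TaqMan qRT-PCR, normalized to three housekeeping genes, scored as gain or loss of signal versus 0.5% DMSO. Human HepaRG cells received test chemicals for 48 h at up to 100 uM (half-log series).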

[5] = read-out: Cellular tumor antigen p53 (Homo sapiens) (UniProt P04637); assay: LTEA_HepaRG_TP53: Life Technologies and Expression Analysis (LTEA) Assay for Tumor Protein P53 (TP53) using HepaRG (AID 2283537; active means hit-call score of the fitted dose curve at least 0.9, where 1 is the maximum; inactive means score below 0.9); settings: mRNA level, 48 h; actives raise or lower the signal
Method in brief: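 TP53 transcript measured by qRT-PCR, normalized to three housekeeping genes, after 48 h treatment of human HepaRG cultures with chemicals from 100 uM downward in half-log steps (0.5% DMSO vehicle, serum-free induction medium). Up- or down-regulation fitted against DMSO.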

[6] = read-out: UDP glucuronosyltransferase (UGT1A1), UGT1A1 (gene 54658); assay: LTEA_HepaRG_UGT1A1: Life Technologies and Expression Analysis (LTEA) Assay for UDP glucuronosyltransferase (UGT1A1) using HepaRG (AID 2283538; active means hit-call score of the fitted dose curve at least 0.9, where 1 is the maximum; inactive means score below 0.9); settings: mRNA level, 48 h; actives raise or lower the signal
Method in brief: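 Cells are plated, cultured 48 h, switched to serum-free induction medium, then dosed 48 h at eight concentrations (max 100 uM, 0.5% DMSO). RNA is isolated and UGT1A1 expression measured by qRT-PCR; changes versus DMSO are fitted in both directions.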

[7] = read-out: UDP glucuronosyltransferase (UGT1A6), UGT1A6 (gene 54578); assay: LTEA_HepaRG_UGT1A6: Life Technologies and Expression Analysis (LTEA) Assay for UDP glucuronosyltransferase (UGT1A6) using HepaRG (AID 2283539; active means hit-call score of the fitted dose curve at least 0.9, where 1 is the maximum; inactive means score below 0.9); settings: mRNA level, 48 h; actives raise or lower the signal
Method in brief: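 HepaRG, 48 h post-plating switch to serum-free induction medium; chemical 48 h, 100 uM top, half-log x8, duplicate, 0.5% DMSO. Phenobarbital 1mM induction control. UGT1A6 mRNA by TaqMan qRT-PCR; gain/loss fit vs DMSO.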

[8] = read-out: X-box binding protein 1 (XBP1), XBP1 (gene 7494); assay: LTEA_HepaRG_XBP1: Life Technologies and Expression Analysis (LTEA) Assay for X-box binding protein 1 (XBP1) using HepaRG (AID 2283540; active means hit-call score of the fitted dose curve at least 0.9, where 1 is the maximum; inactive means score below 0.9); settings: mRNA level, 48 h; actives raise or lower the signal
Method in brief: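 Transcript levels of XBP1, measured by qRT-PCR and normalised to three housekeeping genes, were fitted bidirectionally relative to 0.5% DMSO controls. Human HepaRG cells received eight-point half-log dilutions from 100 uM for 48 h.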

[9] = LTEA_HepaRG_LDH_cytotoxicity: Cytotoxicity Assessment in the Life Technologies and Expression Analysis (LTEA) Assay (AID 2283563);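 on AC50: LDH activity released into spent culture medium as a marker of cell death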
Method in brief: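 Cells were thawed and plated for 48 h. Medium was then replaced with serum-free induction medium. Chemicals (8 half-log points, maximum 100 uM, 0.5% DMSO) were added in duplicate for 48 h, after which spent medium was assayed for LDH.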

[10] = ATG_XTT_Cytotoxicity: Cytotoxicity Assessment in the Attagene TRANS-FACTORIAL HepG2 Assay (AID 2283584)
Method in brief: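 Cells: human HepG2, transiently transfected with MRTU reporter constructs. Exposure 24 h. Readout: XTT, cell number. Baseline/neg ctrl DMSO; loss-of-signal scored.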

[11] = TOX21_p53_BLA_p2_viability: Viability Assessment in the Tox21 HCT-116 p53 Agonism Beta-lactamase Assay, Phase 2 (AID 2283591);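 further: compound exposure lasted 16 h at 37 °C; actives lower the ATP signal meaning cytotoxicity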
Method in brief: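 Cytotoxicity readout: CellTiter-Glo ATP luminescence, 30 min at room temperature, after the beta-lactamase read. Cells were HCT116 exposed 16 h at 37C to compounds pin-transferred at 217-fold dilution from DMSO stocks.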

[12] = biological target: Cellular tumor antigen p53 (Homo sapiens) (UniProt P04637); assay: TOX21_p53_BLA_p3_ratio: Tox21 HCT-116 p53 Agonism Beta-lactamase Assay, Ratio, Phase 3 (AID 2283596)
Chain of Cellular tumor antigen p53 (Homo sapiens) (P04637 whole entry, looked up): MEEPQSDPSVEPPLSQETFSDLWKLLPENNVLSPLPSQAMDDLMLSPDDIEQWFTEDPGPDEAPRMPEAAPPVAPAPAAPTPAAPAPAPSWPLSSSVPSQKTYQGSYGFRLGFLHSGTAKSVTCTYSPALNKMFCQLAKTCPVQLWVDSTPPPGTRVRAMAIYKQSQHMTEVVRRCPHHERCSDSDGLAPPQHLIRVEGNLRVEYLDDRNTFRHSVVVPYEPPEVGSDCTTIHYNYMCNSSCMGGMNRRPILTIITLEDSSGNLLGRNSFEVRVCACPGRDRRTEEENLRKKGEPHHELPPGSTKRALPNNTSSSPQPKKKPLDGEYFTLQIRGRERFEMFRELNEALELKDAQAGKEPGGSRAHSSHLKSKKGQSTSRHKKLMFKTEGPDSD
Method in brief: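 Cells were seeded at 4000/well, rested 5 h at 37C, then dosed with DMSO compound solutions (217-fold dilution) for 16 h. CCF4-AM substrate was loaded for 2 h at room temperature, and the 460/530 nm emission ratio was fitted for gain of signal versus DMSO.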

[13] = TOX21_p53_BLA_p4_viability: Viability Assessment in the Tox21 HCT-116 p53 Agonism Beta-lactamase Assay, Phase 4 (AID 2283597);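 further: hits lower the luminescence signal meaning cytotoxicity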
Method in brief: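 Readout: ATP luminescence (CellTiter-Glo), measured 30 min after reagent addition at RT. The reagent followed a 2 h CCF4-AM incubation, and the cells had been exposed to compound for 16 h at 37C.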

[14] = biological target: Cellular tumor antigen p53 (Homo sapiens) (UniProt P04637); assay: TOX21_p53_BLA_p5_ratio: Tox21 HCT-116 p53 Agonism Beta-lactamase Assay, Ratio, Phase 5 (AID 2283599)
Method in brief: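 Beta-lactamase reporter ratio (blue 460 nm over green 530 nm, 405 nm excitation) after 2 h CCF4-AM loading, in HCT-116 cells exposed 16 h at 37 C to compounds pinned at 217-fold dilution. Increases relative to DMSO baseline scored.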

[15] = TOX21_p53_BLA_p5_viability: Viability Assessment in the Tox21 HCT-116 p53 Agonism Beta-lactamase Assay, Phase 5 (AID 2283600)
Method in brief: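 Workflow: seed 4000 cells per well, wait 5 h, add compounds (DMSO, 217-fold dilution), incubate 16 h, load CCF4-AM 2 h, add CellTiter-Glo, read luminescence after 30 min.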

[16] = biological target: Cellular tumor antigen p53 (Homo sapiens) (UniProt P04637); assay: TOX21_p53_BLA_p4_ratio: Tox21 HCT-116 p53 Agonism Beta-lactamase Assay, Ratio, Phase 4 (AID 2283601)
Method in brief: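 Signal is the blue/green (460nm/530nm) ratio of cleaved versus uncleaved CCF4-AM substrate, read after 2 h substrate loading. Cells were HCT116 carrying the p53-responsive beta-lactamase reporter, dosed 16 h at 37C, 5% CO2; CellTiter-Glo measured in parallel.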

[17] = Tanguay_ZF_120hpf_MORT_legacy: (Legacy) Oregon State University Tanguay Lab 120 Hour Post-fertilization zebrafish Assay for Mortality (AID 2283633);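 on AC50: fitted as increase in binary mortality versus DMSO negative control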
Method in brief: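 5D WT zebrafish, chorion removed 4 hpf; 1 embryo/well from 6 hpf; static exposure to 120 hpf, 28C, dark, sealed. Final DMSO 0.64%. Readout: binary mortality, brightfield, 24 + 120 hpf; DMSO as negative control.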

[18] = biological target: Cellular tumor antigen p53 (Homo sapiens) (UniProt P04637); assay: TOX21_p53_BLA_p2_ratio: Tox21 HCT-116 p53 Agonism Beta-lactamase Assay, Ratio, Phase 2 (AID 2283592)
Method in brief: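 Plated HCT116 p53-bla cells (4000/well) received compound after 5 h, then 16 h at 37C/5% CO2. CCF4-AM added, 2 h RT. Ratio of 460 to 530 nm emission taken as the p53 reporter signal.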

[19] = TOX21_p53_BLA_p3_viability: Viability Assessment in the Tox21 HCT-116 p53 Agonism Beta-lactamase Assay, Phase 3 (AID 2283593);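 further: cells exposed to compound for 16 h before reading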
Method in brief: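 Cellular ATP was quantified by CellTiter-Glo luminescence, read after 30 min at room temperature. Beforehand, HCT116 cells (4000/well) received compound 5 h post-seeding, 217-fold diluted from DMSO, then incubated 16 h at 37C.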

## CN(C)c1ccc(C(=O)c2ccc(N(C)C)cc2)cc1
[1]
  outcome: inactive
[2]
  outcome: inactive
[3]
  outcome: inactive
[4]
  outcome: inactive
[5]
  outcome: inactive
[6]
  AC50: 13.2 µM (active)
[7]
  outcome: inactive
[8]
  outcome: inactive
[9]
  outcome: inactive
[10]
  outcome: inactive
[11]
  outcome: inactive
[12]
  AC50: 826 nM (active) and 1.65 µM (active)
[13]
  outcome: inactive
[14]
  AC50: 690 nM (active) and 351 nM (active)
[15]
  outcome: inactive
[16]
  AC50: 907 nM (active) and 463 nM (active)
[17]
  AC50: 9.64 µM (active)

## Cc1ccc([N+](=O)[O-])cc1
[1]
  outcome: inactive
[2]
  outcome: inactive
[3]
  outcome: inactive
[4]
  outcome: inactive
[5]
  outcome: inactive
[6]
  AC50: 8.26 µM (active)
[7]
  outcome: inactive
[8]
  outcome: inactive
[9]
  outcome: inactive
[10]
  outcome: inactive
[11]
  outcome: inactive
[12]
  outcome: inactive
[13]
  outcome: inactive
[14]
  outcome: inactive
[15]
  outcome: inactive
[16]
  outcome: inactive
[17]
  outcome: inactive

## Nc1ccc(Oc2ccc(N)cc2)cc1
[1]
  outcome: inactive
[2]
  outcome: inactive
[3]
  outcome: inactive
[4]
  outcome: inactive
[5]
  outcome: inactive
[6]
  AC50: 78.9 µM (active)
[7]
  outcome: inactive
[8]
  outcome: inactive
[9]
  outcome: inactive
[10]
  outcome: inactive
[11]
  outcome: inactive
[18]
  outcome: inactive
[19]
  outcome: inactive
[12]
  outcome: inactive
[14]
  outcome: inactive
[15]
  outcome: inactive
[16]
  outcome: inactive

## O=[N+]([O-])C(Br)(CO)CO
[1]
  outcome: inactive
[2]
  outcome: inactive
[3]
  outcome: inactive
[4]
  outcome: inactive
[6]
  outcome: inactive
[7]
  outcome: inactive
[8]
  outcome: inactive
[9]
  outcome: inactive
[10]
  outcome: inactive
[17]
  outcome: inactive

## O=Cc1ccco1
[1]
  outcome: inactive
[2]
  outcome: inactive
[3]
  outcome: inactive
[4]
  outcome: inactive
[5]
  outcome: inactive
[6]
  outcome: inactive
[8]
  outcome: inactive
[11]
  outcome: inactive
[19]
  outcome: inactive
[12]
  outcome: inactive
[13]
  outcome: inactive
[14]
  outcome: inactive
[16]
  outcome: inactive
[17]
  outcome: inactive

## CC(C)(C)C(O)(CCc1ccc(Cl)cc1)Cn1cncn1 (stereo unspecified)
[1]
  outcome: inactive
[2]
  AC50: 50 µM (active)
[3]
  outcome: inactive
[4]
  outcome: inactive
[5]
  AC50: 71.9 µM (active)
[6]
  AC50: 1.32 µM (active)
[8]
  outcome: inactive
[9]
  AC50: 72 µM (active)
[10]
  outcome: inactive
[11]
  outcome: inactive
[18]
  outcome: inactive
[19]
  outcome: inactive
[12]
  outcome: inactive
[13]
  outcome: inactive
[14]
  outcome: inactive
[15]
  outcome: inactive
[16]
  outcome: inactive
[17]
  outcome: inactive

## O=C(Nc1ccccc1)c1ccccc1I
[1]
  outcome: inactive
[2]
  AC50: 50 µM (active)
[3]
  outcome: inactive
[4]
  outcome: inactive
[6]
  AC50: 13.1 µM (active)
[7]
  outcome: inactive
[8]
  AC50: 13.2 µM (active)
[9]
  AC50: 40.5 µM (active)

## Nc1ccc(Cc2ccc(N)cc2)cc1
[1]
  outcome: inactive
[2]
  outcome: inactive
[3]
  outcome: inactive
[4]
  outcome: inactive
[5]
  outcome: inactive
[6]
  AC50: 26.2 µM (active)
[8]
  outcome: inactive
[9]
  outcome: inactive
[10]
  outcome: inactive
[11]
  outcome: inactive
[12]
  outcome: inactive
[13]
  outcome: inactive
[14]
  outcome: inactive
[15]
  outcome: inactive
[16]
  outcome: inactive
